From PubChem
PrP 5UTR inh = suppresses PrP 5' UTR mRNA reporter expression. cell-based PrP 5' UTR mRNA reporter, plate reader. hit rate 0.35% among 340,000. inhibition, % (concentration not given with the values); in the data active = inhibition above about 52%; note: 0 = median of the neutral control wells
Vc quorum ag = quorum light induction in luxS cqsA deficient V. cholerae; V. cholerae BH1578 lux reporter, luminescence, 6 h; activation, % at 18.7 µM; hit rate 0.16% among 350,000; in the data active = activation mostly above about 9.7%, no sharp cut-off
PrPC TRFRET = cell surface PrPC inhibition, primary TR-FRET screen | P04156 | TR-FRET read-out | inhibition, % at 13.8 µM | hit rate 0.43% among 370,000 | AID 720596; in the data active = inhibition above about 24%; note: 0% = median of the test wells and 100% = reference compound wells
PfHsp40 yeast = rescue of PfHsp40-mediated yeast toxicity; S. cerevisiae expressing PfHsp40, growth rescue, ATP luminescence; growth rescue, % at 12.5 µM; hit rate 0.68% among 340,000; AID 504582; in the data active = growth rescue above about 28%, passing the limit was not always enough;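 note: yeast W303a lacking pdr1 and pdr3 grown in galactose medium; growth measured after three days at 30 °C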
3CLpro inhibitor = SARS-CoV 3CLpro protease inhibition; P0C6X7; recombinant SARS-CoV 3CLpro, quenched FRET peptide cleavage; inhibition, % at 6 µM; hit rate 0.14% among 290,000; AID 1706; in the data active = inhibition above about 12%
SSB-PriA inh = K. pneumoniae PriA-SSBct interaction inhibition; AID 1272365; AlphaScreen SSBct-PriA binding, biotinylated peptide; hit rate 0.6% among 430,000; inhibition, % at 33 µM; in the data active = inhibition mostly above about 37%, no sharp cut-off; inactive = mostly below about 20%;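 note: plate controls were negative control peptide for no effect and reference peptide for full effect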
PrPC confirm = confirmation of inhibitors of cell surface human prion protein; shares compounds with PrPC TRFRET; cell surface PrPC level, TR-FRET; inhibition, % at 13.8 µM; hit rate 65% among 1,500; AID 743200; in the data active = inhibition above about 25%
LD9 tox = LD9 cell cytotoxicity, PrPc inhibitor counter-screen. shares compounds with PrPC TRFRET. LD9 cells cytotoxicity, luminescence viability. inhibition, % at 13.8 µM. hit rate 29% among 1,500. AID 743201; in the data active = inhibition above about 9.5%
Numbers without * were called inactive; i = inactive; x = no result shown. Only some compounds are listed: those with a hit (about 1.6% of all), similar ones and a draw of the others.

SMILES | PrP 5UTR inh | Vc quorum ag | PrPC TRFRET | PfHsp40 yeast | 3CLpro inhibitor | SSB-PriA inh | PrPC confirm | LD9 tox
O[C@@H]1[C@@H](O)C=C2CCN3Cc4cc5c(cc4[C@H]1C23)OCO5 (stereo partly specified) | -66 | i | 89* | 1 | x | -16 | 92* | 28*
Cc1nn2c(NCCCn3ccnc3)cc(C(C)(C)C)nc2c1-c1ccc(Cl)cc1 | x | x | x | x | x | 1 | x | x
COc1cc(OC)c(NC(=O)CN2N=NC3C(=O)N(c4ccc(F)c(F)c4)C(=O)C32)cc1Cl (stereo unspecified) | x | x | x | x | x | -4 | x | x
Cc1noc(-c2sccc2NC(=O)Cn2ccc3ccccc32)n1 | x | x | x | x | x | 4 | x | x
O=C(Nc1cc(-n2cncn2)ncn1)c1cncc(Br)c1 | x | x | x | x | x | -7 | x | x
CC1OC(CC(=O)O)CC2=C1C(=O)c1c(O)cccc1C2=O (stereo unspecified) | 46 | i | 71* | -7 | x | 3 | 86* | 98*
CCc1ccc(C(=O)NNc2ccc(Cl)cc2)cc1 | -39 | 1 | 31* | 8 | 3 | 8 | 43* | 3
CCOc1ccc2c(c1)sc(=NC(=O)c1cccc(C(F)(F)F)c1)n2CCOC | x | x | x | x | x | -10 | x | x
Cc1onc(-c2ccccc2)c1C(=O)NC(=S)NNC(=O)c1ccncc1 | -5 | 0 | -11 | 2 | 3 | -8 | x | x
O=C(Nc1ccc2c(c1)OCO2)c1ccc(NS(=O)(=O)c2cccc(F)c2)cc1 | x | x | x | x | x | -12 | x | x
N#Cc1ccc(C(=O)Nc2nnc(-c3ccsc3)o2)cc1 | x | x | x | x | x | -11 | x | x
O=S(=O)(NCCc1csc(-c2ccc(C(F)(F)F)cc2)n1)c1ccc(F)cc1F | x | x | x | x | x | -15 | x | x
COc1ccc(C2CC(c3cccs3)=NN2C(=O)c2ccccc2)cc1OC (stereo unspecified) | -4 | i | -11 | 1 | -3 | 5 | x | x
CCCCC(=O)N(C)c1c(CC)nc2c(OCC3CCCCC3)cccn12 | x | -1 | 31* | x | x | x | 18 | -9
Cc1nc(SCCC(=O)O)c2ccccc2n1 | 1 | -24 | 103* | 0 | 1 | 2 | 119* | 3
COc1ccc2nc(NC(=O)c3cccs3)sc2c1 | x | -1 | 27* | x | 1 | -6 | 15 | 4
N#Cc1c(-c2ccco2)nc(SCC(=O)Nc2cccc(Cl)c2)[nH]c1=O | -18 | i | 78* | -1 | 8 | -11 | 113* | -4
CCCCCCCCn1c2c(c(=N)c3ccccc31)CCC2 | -19 | i | 29* | 0 | -5 | -4 | 44* | 38*
Cc1nc2ccc(Br)cc2c2c1CC(CO)O2 (stereo unspecified) | -7 | 1 | 29* | 0 | -5 | 3 | 35* | -6
CCOn1c(=O)c(-c2cccc3ccccc23)[n+]([O-])c2ccccc21 | -8 | 0 | -36 | 0 | 2 | -10 | x | x
CCOC(=O)c1c(NC(=O)COc2ccccc2C#N)sc2c1CC(C)(C)NC2(C)C | -4 | i | 117* | 1 | -3 | 4 | 104* | 31*
Cc1ccc(NC(=O)CSc2ncnc3ccccc23)cc1S(=O)(=O)N1CCOCC1 | -2 | 0 | 61* | 1 | 1 | -2 | 55* | -11
CC(=O)c1sc(NC(=O)C(C)(C)C)nc1C | -5 | -1 | 26* | 0 | 3 | -5 | 27* | 1
COc1ccc2cc(C(=O)Nc3ccc4c(c3)N(C(=O)C3CCCC3)CC4)[nH]c2c1 | x | x | x | x | x | 12 | x | x
Fc1cccc2sc(Nc3nc4c(F)cccc4s3)nc12 | -29 | -1 | 37* | 1 | 8 | -7 | 70* | -5
COc1ccc(C)c2sc(N(Cc3cccnc3)C(=O)c3cccc4ccccc34)nc12 | x | x | x | x | x | -5 | x | x
Cc1ccc(Cc2c(-c3ccco3)nc3c(C)cc(Br)cn23)cc1 | x | x | 37* | x | x | x | 56* | -2
O=S(=O)(Nc1ccc(O)cc1)c1ccc(Cl)cc1 | x | x | x | x | x | -10 | x | x
Cc1ccccc1OCCNc1cc(N2CCCCC2)ccc1[N+](=O)[O-] | -21 | 0 | 8 | 1 | 6 | -11 | x | x
Cc1csc2nc(O)c(C(=O)NC3CCCCCC3)c(=O)n12 | -19 | i | -1 | -1 | x | -3 | x | x
